Data as given in PubChem BioAssay (EPA / NIEHS).
Where “and” joins values, the source holds several entries; their conditions need not be identical. Equal values may be shown once. Some structures have more than one record in an assay (separate samples or runs), and their calls can disagree. Calls of active or inactive are those of the source. How the source made its calls: active means hit-call score of the fitted dose curve at least 0.9, where 1 is the maximum; inactive means score below 0.9.

Columns and labels:
[1] = read-out: Interleukin-1 alpha (IL1a), IL1A (gene 3552); assay: BSK_LPS_IL1a: BioMAP Diversity Plus: LPS Assay for Interleukin-1 alpha (IL1a) Biomarker Activity (AID 2283080); details: primary human HUVEC with PBMC; actives raise or lower the signal
In short: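 ELISA read-out of IL-1 alpha from a human primary vascular co-culture (endothelium plus PBMC) under LPS, sampled 24 hours post-dosing. Activity was fitted in both directions relative to DMSO controls.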

[2] = BSK_LPS_PGE2: BioMAP Diversity Plus: LPS Assay for Prostaglandin E2 (PGE2) Biomarker Activity (AID 2283082); details: primary human HUVEC with PBMC; actives raise or lower the signal;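 on AC50: secreted prostaglandin E2 measured by ELISA in LPS-stimulated co-culture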
In short: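 HUVEC plus PBMC co-culture stimulated with LPS; secreted PGE2 quantified by ELISA 24 h after chemical dosing. Activity fitted bidirectionally against DMSO as negative control and baseline; parallel SRB total-protein staining served as cytotoxicity check.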

[3] = read-out: Macrophage colony-stimulating factor (MCSF), CSF1 (gene 1435); assay: BSK_LPS_MCSF: BioMAP Diversity Plus: LPS Assay for Macrophage colony-stimulating factor (MCSF) Biomarker Activity (AID 2283083); details: primary human HUVEC with PBMC; actives raise or lower the signal
In short: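 ELISA readout of M-CSF after 24 h compound exposure in a human endothelial/PBMC co-culture. Activity, in either direction, is fitted relative to DMSO vehicle.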

[4] = read-out: Tissue Factor, F3 (gene 2152); assay: BSK_LPS_TissueFactor: BioMAP Diversity Plus: LPS Assay for Tissue Factor Biomarker Activity (AID 2283084); details: primary human HUVEC with PBMC; actives raise or lower the signal
In short: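 ELISA signal for cell-surface Tissue Factor (CD142) was read 24 h after compound dosing of an LPS-stimulated human endothelial–PBMC primary co-culture. Gain or loss of signal was scored relative to DMSO.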

[5] = read-out: Tumor necrosis factor (Homo sapiens) (UniProt P01375); assay: BSK_LPS_TNFa: BioMAP Diversity Plus: LPS Assay for Tumour Necrosis Factor alpha (TNFa) Biomarker Activity (AID 2283085); details: primary human HUVEC with PBMC; actives raise or lower the signal
In short: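 Human umbilical vein endothelial cells co-cultured with PBMC were exposed to test chemical and TNFa measured by ELISA 24 h after dosing. Bidirectional curve fitting was done relative to DMSO as negative control and baseline.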

[6] = read-out: Vascular cell adhesion molecule 1 (VCAM1), VCAM1 (gene 7412); assay: BSK_LPS_VCAM1: BioMAP Diversity Plus: LPS Assay for Vascular cell adhesion molecule 1 (VCAM1) Biomarker Activity (AID 2283086); details: primary human HUVEC with PBMC; actives raise or lower the signal
In short: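 Human umbilical vein endothelial cells co-cultured with peripheral blood mononuclear cells under LPS stimulation were exposed to test chemical for 24 h. VCAM-1 levels were then measured by ELISA, with bidirectional curve fitting relative to DMSO as negative control and baseline.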

CD38, CD38 (gene 952) = assay: BSK_SAg_CD38: BioMAP Diversity Plus: SAg Assay for CD38 Biomarker Activity (AID 2283087); details: primary human HUVEC with PBMC; actives raise or lower the signal
In short: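 Fluorescence ELISA of cell-surface CD38 served as the read-out, with either increase or decrease fitted against DMSO controls. Cells were a human umbilical vein endothelium plus PBMC co-culture under SEB/TSST-1 stimulation, measured 24 h after dosing.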

CD40, CD40 (gene 958) = assay: BSK_SAg_CD40: BioMAP Diversity Plus: SAg Assay for CD40 Biomarker Activity (AID 2283088); details: primary human HUVEC with PBMC; actives raise or lower the signal
In short: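 Compounds were dosed onto a human primary endothelial–PBMC co-culture, and after 24 h CD40 was quantified by ELISA using a fluorescence signal. Activity in either direction was fitted relative to DMSO.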

CD69, CD69 (gene 969) = assay: BSK_SAg_CD69: BioMAP Diversity Plus: SAg Assay for CD69 Biomarker Activity (AID 2283089); details: primary human HUVEC with PBMC; actives raise or lower the signal;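 on AC50: cell surface CD69 protein quantified by ELISA with fluorescence detection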
In short: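 HUVEC co-cultured with PBMC were dosed with chemical, and CD69 was measured by ELISA with fluorescence read-out 24 h later. Bidirectional curve fitting used DMSO as negative control and activity baseline.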

[7] = read-out: Monocyte Chemoattractant Protein-1 (MCP1), CCL2 (gene 6347); assay: BSK_SAg_MCP1: BioMAP Diversity Plus: SAg Assay for Monocyte Chemoattractant Protein-1 (MCP1) Biomarker Activity (AID 2283090); details: primary human HUVEC with PBMC; actives raise or lower the signal
In short: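 MCP-1 levels in the endothelial–PBMC SAg co-culture were quantified by ELISA at 24 h post-dosing; both increases and decreases versus DMSO scored. Cytotoxicity monitored by SRB total protein in parallel cultures.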

[8] = read-out: E-selectin (Homo sapiens) (UniProt P16581); assay: BSK_SAg_Eselectin: BioMAP Diversity Plus: SAg Assay for Eselectin Biomarker Activity (AID 2283091); details: primary human HUVEC with PBMC; actives raise or lower the signal
In short: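 Co-culture: HUVEC + PBMC. Dose compound; 24 h. ELISA for E-selectin. Bidirectional fit vs DMSO.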

[9] = read-out: Monokine induced gamma interferon (MIG), CXCL9 (gene 4283); assay: BSK_SAg_MIG: BioMAP Diversity Plus: SAg Assay for Monokine induced gamma interferon (MIG) Biomarker Activity (AID 2283092); details: primary human HUVEC with PBMC; actives raise or lower the signal
In short: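 HUVEC plus human PBMC co-culture, chemicals dosed and MIG (CXCL9) quantified by ELISA at 24 h. Bidirectional curve fitting against DMSO as negative control and baseline, so both gain and loss of signal count as activity.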

[10] = BSK_SAg_PBMCCytotoxicity: PBMC Cytotoxicity Assessment in the BioMAP Diversity Plus: SAg Assay (AID 2283093); details: primary human HUVEC with PBMC;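 further: PBMC viability measured as Alamar Blue reduction fluorescence at 546/580 nm; fitted both ways against DMSO so a hit may be loss or gain of signal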;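 on AC50: PBMC superantigen activated with SEB plus TSST-1 one hour after compound addition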
In short: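 HUVEC/PBMC co-culture; PBMC exposed to chemical 1 h before SEB and TSST-1 activation (20 ng/mL each), incubated 90 h, then Alamar Blue 6 h, fluorescence 546/580 nm. Bidirectional fit versus DMSO baseline.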

[11] = read-out: Interleukin-8 (IL8), CXCL8 (gene 3576); assay: BSK_SAg_IL8: BioMAP Diversity Plus: SAg Assay for Interleukin-8 (IL8) Biomarker Activity (AID 2283094); details: primary human HUVEC with PBMC; actives raise or lower the signal
In short: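 Human umbilical vein endothelial cells co-cultured with peripheral blood mononuclear cells; IL-8 measured by ELISA 24 h after chemical dosing. Bidirectional concentration-response fitting used DMSO as negative control and activity baseline.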

[12] = BSK_SAg_Proliferation: Cell Proliferation Assessment in the BioMAP Diversity Plus: SAg Assay (AID 2283095); details: primary human HUVEC with PBMC;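 further: relative cell number as total protein by SRB absorbance in sub-confluent culture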
In short: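 Human umbilical vein endothelial cells co-cultured with peripheral blood mononuclear cells; total protein measured by sulforhodamine B staining (0.1% SRB after 10% TCA fixation), absorbance at 560 nm, at 96 h. Bidirectional fit against DMSO baseline.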

[13] = BSK_SAg_SRB: Viability Assessment in the BioMAP Diversity Plus: SAg Assay (AID 2283096); details: primary human HUVEC with PBMC;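 further: cells read one day after compound addition; hits may be either gain or loss of signal compared with DMSO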
In short: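 Human umbilical vein endothelial cells co-cultured with PBMC, read 24 h after compound dosing. Total protein measured by sulforhodamine B staining (0.1% SRB after 10% TCA fixation, absorbance 560 nm); bidirectional fit versus DMSO baseline.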

[14] = read-out: Monocyte Chemoattractant Protein-1 (MCP1), CCL2 (gene 6347); assay: BSK_LPS_MCP1: BioMAP Diversity Plus: LPS Assay for Monocyte Chemoattractant Protein-1 (MCP1) Biomarker Activity (AID 2283081); details: primary human HUVEC with PBMC; actives raise or lower the signal
In short: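 Human endothelial–PBMC co-cultures were dosed with chemical, then LPS-driven MCP-1 levels were quantified by ELISA at 24 h. Activity in either direction was fitted versus DMSO negative control.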

Measured: AC50

Chain of E-selectin (Homo sapiens) (P16581 whole entry, looked up): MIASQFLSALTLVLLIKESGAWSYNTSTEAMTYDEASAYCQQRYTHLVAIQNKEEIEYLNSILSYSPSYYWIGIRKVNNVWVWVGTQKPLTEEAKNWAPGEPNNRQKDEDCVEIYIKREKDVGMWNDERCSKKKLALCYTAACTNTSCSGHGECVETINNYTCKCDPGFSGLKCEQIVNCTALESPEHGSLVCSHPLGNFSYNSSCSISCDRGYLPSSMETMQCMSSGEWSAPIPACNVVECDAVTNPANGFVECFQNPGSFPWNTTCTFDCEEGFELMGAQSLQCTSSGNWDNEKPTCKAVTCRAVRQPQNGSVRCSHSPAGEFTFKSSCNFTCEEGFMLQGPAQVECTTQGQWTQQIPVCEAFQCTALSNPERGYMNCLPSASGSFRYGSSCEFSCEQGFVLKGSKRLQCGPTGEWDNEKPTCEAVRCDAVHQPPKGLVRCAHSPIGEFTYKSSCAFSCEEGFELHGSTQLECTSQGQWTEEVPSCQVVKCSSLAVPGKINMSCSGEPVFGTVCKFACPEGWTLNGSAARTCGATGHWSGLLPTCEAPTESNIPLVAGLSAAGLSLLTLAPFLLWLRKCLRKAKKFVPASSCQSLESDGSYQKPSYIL
Chain of Tumor necrosis factor (Homo sapiens) (P01375 whole entry, looked up): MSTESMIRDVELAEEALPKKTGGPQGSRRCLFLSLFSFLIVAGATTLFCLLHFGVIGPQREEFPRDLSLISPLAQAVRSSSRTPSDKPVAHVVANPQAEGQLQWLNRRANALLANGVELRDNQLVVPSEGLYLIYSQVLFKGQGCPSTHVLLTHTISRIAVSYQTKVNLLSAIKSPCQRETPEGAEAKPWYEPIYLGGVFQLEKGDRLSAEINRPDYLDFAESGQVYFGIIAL

C[N+](C)(C)CCCNS(=O)(=O)C(F)(F)C(F)(F)C(F)(F)C(F)(F)C(F)(F)C(F)(F)C(F)(F)C(F)(F)F
active: [1] 13.2 µM and 30 µM | [2] 19.3 µM and 14.8 µM | [3] 46.7 µM and 52.8 µM | [4] 14.1 µM | [5] 41 µM and 28.3 µM | [6] 45 µM and 49.6 µM | CD40, CD40 (gene 958) 30 µM | [10] 51.3 µM | [12] 46.5 µM | [13] 43.5 µM and 46.5 µM
inactive: [4] | CD38, CD38 (gene 952) | CD40, CD40 (gene 958) | CD69, CD69 (gene 969) | [7] | [8] | [9] | [10] | [11] | [12]

COc1ccc(C(=O)/C(Br)=C\C(=O)O)cc1
active: [1] 20 µM and 17 µM | [2] 7.75 µM and 6.87 µM | [3] 12.8 µM and 20 µM | [4] 20 µM and 14.1 µM | [5] 14.3 µM and 28.4 µM | [6] 20 µM | CD38, CD38 (gene 952) 22.3 µM and 20 µM | CD40, CD40 (gene 958) 20 µM and 23.6 µM | CD69, CD69 (gene 969) 15.6 µM and 15.7 µM | [7] 20 µM | [8] 7.92 µM and 7.11 µM | [9] 35.2 µM and 34.5 µM | [10] 12 µM and 7.54 µM | [11] 3.97 µM | [12] 6.87 µM and 2.13 µM | [13] 25.9 µM and 31.6 µM
inactive: [11]

C=CC(=O)NCOCCCC
active: [5] 20 µM
inactive: all other assays above

Cc1c(O)cccc1O
active: [10] 31 µM | [12] 31 µM
inactive: all other assays above

COC(OC)(C(=O)c1ccccc1)c1ccccc1
active: [1] 38.7 nM
not listed: [14]
inactive: all other assays above
